HSF1 activator – HSF-1 activators, primary screen, NIH3T3-HGL cells, MG132 stress, luminescence, single point; NIH3T3-HGL HSF-1 luciferase reporter, 8 h; 100% = twice DMSO control signal; activation, % at 9 µM; 300,000 tested, 1.7% active;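 active = mean replicate activation of at least 50% with a set share of replicates each reaching 50%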
S1P4 agonist – S1P4 receptor agonists, primary screen, cell-based; activation, % at 4.98 µM; 220,000 tested, 0.35% active; S1P4-expressing cell line, agonist reporter assay; in the data active = activation above about 11%
Target sequence (O95977 whole entry, looked up): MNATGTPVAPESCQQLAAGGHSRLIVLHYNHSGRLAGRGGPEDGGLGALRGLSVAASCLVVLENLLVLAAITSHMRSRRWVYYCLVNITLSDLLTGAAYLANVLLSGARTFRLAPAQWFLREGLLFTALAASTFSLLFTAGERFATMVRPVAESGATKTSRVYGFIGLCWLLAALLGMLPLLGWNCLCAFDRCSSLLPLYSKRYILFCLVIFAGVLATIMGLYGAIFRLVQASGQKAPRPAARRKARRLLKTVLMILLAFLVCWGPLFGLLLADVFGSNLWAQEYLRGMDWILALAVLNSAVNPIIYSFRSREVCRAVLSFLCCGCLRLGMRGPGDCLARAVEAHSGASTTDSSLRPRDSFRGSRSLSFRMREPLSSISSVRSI
Hsp70 activator – Hsp70 transcriptional activators, primary screen, cell-based, HeLa, Hsp70 promoter luciferase, luminescence, 10 µM | 200,000 tested, 0.04% active | HeLa Hsp70 promoter luciferase reporter; scaled: vehicle 0, proteasome-inhibitor control 100% | activation, % at 10 µM;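 active = activation above the mean across all tested compounds plus 3 SD, cutoff set per campaign, cut at about 5.5% in these data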
HSF1 inh – HSF1 inhibitors in luciferase reporter cells, primary screen, cell-based, NIH3T3, luminescence; 300,000 tested, 0.77% active; NIH3T3-HGL HSE-luciferase, MG132-induced, luminescence 8 h; hits give low values; activity change, negative = inhibition, % at 7.5 µM (by protocol);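 active = more than half of replicate wells show activity change below -50%, luminescence cut by over half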;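 note: luciferase reports HSF-1 transcriptional activity via heat shock element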
S1P4 antag – S1P4 receptor antagonists, primary screen, cell-based; Sphingosine 1-phosphate receptor 4 (Homo sapiens), O95977; S1P4-expressing cells, antagonist mode, reporter read-out; 220,000 tested, 0.26% active; inhibition, % at 4.98 µM; in the data active = inhibition above about 29%
S1P3 antagonist – S1P3 receptor antagonists, primary screen, cell-based | Sphingosine 1-phosphate receptor 3 (Homo sapiens), Q99500 | CHO S1P3 NFAT-BLA reporter, FRET fluorescence, antagonist mode | inhibition, % at 4.98 µM | 170,000 tested, 0.27% active | AID 485, 2006;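 active = inhibition above the plate cutoff, the mean inhibition of test wells on that plate plus 3 SD, cut at about 28% in these data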;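 note: cells challenged with S1P at its EC80 of 0.8 µM; blue over green emission ratio from cleaved BLA substrate after 4 h stimulation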
Target sequence (Q99500 whole entry, looked up): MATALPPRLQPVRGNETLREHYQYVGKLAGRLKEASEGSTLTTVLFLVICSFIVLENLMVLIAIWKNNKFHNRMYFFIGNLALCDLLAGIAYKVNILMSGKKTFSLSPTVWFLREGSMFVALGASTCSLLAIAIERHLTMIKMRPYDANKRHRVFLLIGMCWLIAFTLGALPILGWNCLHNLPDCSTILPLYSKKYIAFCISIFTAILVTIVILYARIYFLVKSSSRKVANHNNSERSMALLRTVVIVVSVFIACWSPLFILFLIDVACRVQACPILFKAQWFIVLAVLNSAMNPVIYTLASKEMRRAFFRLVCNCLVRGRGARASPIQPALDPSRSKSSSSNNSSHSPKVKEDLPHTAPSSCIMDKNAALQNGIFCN
Of the large screens only hits and unclear results are named; the others gave an inactive call. In the library only some 2.9% were active in any assay of this set; here they are far more common.

CC(=O)Nc1cccc(NC(=O)CSc2nnc(Cc3cccn3C)n2-c2ccc(F)cc2)c1	HSF1 inh -65
COCCN(Cc1cc2ccc(C)c(C)c2nc1Cl)C(=O)N1CCOCC1	HSF1 activator 55
CCCOc1ccc(OCCSc2nnc(N)s2)cc1	HSF1 activator 125.0 (no result: S1P3 antagonist)
CCC(c1nnnn1C(C)(C)C)N(Cc1ccco1)Cc1cc2cccc(C)c2[nH]c1=O (stereo unspecified)	HSF1 activator 66.4 (no result: S1P3 antagonist)
CCCCOc1ccc(N2C(=O)CC(N(O)c3ccccc3)C2=O)cc1 (stereo unspecified)	HSF1 activator 107
CN1C(=O)C2(Oc3ccccc3C3CC(c4ccccc4)=NN32)c2ccccc21 (stereo unspecified)	HSF1 activator 76.2 (no result: S1P3 antagonist)
COc1cccc(OCC(=O)NNC(=O)Cc2cccs2)c1	none
CCC(=O)Nc1cccc(NC(=S)NC(=O)c2cccs2)c1	HSF1 activator 79.3
COc1ccc(C(=O)Nc2ccc3c(c2)nc(CN2CCCC2)n3C)cc1	HSF1 inh -85.6
COc1cccc(OCc2cc(/C=N/Nc3ccc(C(=O)O)cc3)ccc2OC)c1	HSF1 inh -73 (no result: Hsp70 activator)
C=C1CCC[C@]2(C)C[C@H]3OC(=O)C(CNC(C)(CO)CO)[C@H]3CC12 (stereo partly specified)	HSF1 activator 73.7 (no result: S1P4 agonist, Hsp70 activator, S1P4 antag, S1P3 antagonist)
CC(C)(C)c1ccc(OCc2nc(-c3ccccn3)no2)c(Br)c1	none
CC(C)(C)c1ccc(C(=O)O/N=C(\N)c2ccccc2)cc1	HSF1 inh -93.5 (no result: S1P4 agonist, Hsp70 activator, S1P4 antag, S1P3 antagonist)
N#C/C(=C\c1cccs1)C(=O)Nc1nccs1	HSF1 activator 60
COc1ccc2c(n1)Sc1nc3ccccc3nc1N2	HSF1 activator 55.1 (no result: Hsp70 activator)
Oc1ccc(/C=C/c2ccnc3ccccc23)cc1	HSF1 activator 69.1
Cn1cc([N+](=O)[O-])c(C(=O)Nc2sc3c(c2C#N)CCC3)n1	HSF1 activator 190 (no result: S1P4 agonist, Hsp70 activator, S1P4 antag, S1P3 antagonist)
C=CCc1ccccc1OCC(=O)N/N=C/c1ccc(OC(C)=O)cc1OC(C)=O	none
O=C(NN1CCCCC1)c1ccccc1	none
Cc1cc(C)nc(SC/C=C/c2ccccc2)n1	none (no result: S1P4 agonist, Hsp70 activator, S1P4 antag, S1P3 antagonist)
COc1cc(/C=N/O)ccc1OCc1ccc(C(=O)O)cc1	HSF1 inh -77 (no result: S1P3 antagonist)
Cc1c(C(=O)OCC(=O)Nc2ccc3c(c2)OCO3)cccc1[N+](=O)[O-]	none
Cc1ccc(C)c(NC(=O)C2CC(O)CN2C(=O)OCc2ccccc2)c1 (stereo unspecified)	none
CCN(CC)Cc1c(O)ccc2c1O/C(=C\C=C\c1ccccc1)C2=O	HSF1 activator 116 (no result: Hsp70 activator)
CC(NCC(=O)NCCc1ccc(S(N)(=O)=O)cc1)c1ccc(F)cc1 (stereo unspecified)	HSF1 activator 52 (no result: S1P4 agonist, Hsp70 activator, S1P4 antag, S1P3 antagonist)
O=C(OCCCN1CCOCC1)c1ccc(O)c(O)c1	HSF1 inh -65.0 (no result: Hsp70 activator)
Cc1ccc(CN2CCNC(=O)C2CC(=O)NCc2cc(C)n(C)n2)cc1 (stereo unspecified)	none (no result: S1P4 agonist, Hsp70 activator, S1P4 antag, S1P3 antagonist)
CC1=C(C(N)=O)C(c2cccnc2)n2nc(-c3cccc(Cl)c3)nc2N1 (stereo unspecified)	none
CCOC(=O)/C=C(C)\C=C\c1c[nH]c2ccccc12	none (no result: Hsp70 activator)
O=C(CSc1nc2[nH]ncc2c(=O)[nH]1)Nc1ccc(Cl)cc1	none (no result: S1P4 agonist, Hsp70 activator, S1P4 antag, S1P3 antagonist)
COc1ccc(N2CCN(C(=O)COC(=O)c3oc4ccc(OC)cc4c3C)CC2)cc1	none (no result: S1P4 agonist, Hsp70 activator, S1P4 antag, S1P3 antagonist)
COc1ccc(CNCC(O)COc2ccc(C(C)(C)c3ccccc3)cc2)cc1 (stereo unspecified)	HSF1 activator 194.1 (no result: S1P4 agonist, Hsp70 activator, S1P4 antag, S1P3 antagonist)
COCCCNC(=O)c1cn(CC(C)C)c(=O)c2c1c1ccccc1n2C	HSF1 inh -75 (no result: S1P3 antagonist)
Cc1cc(C)cc(NC(=O)CSc2ccc(-c3cccs3)nn2)c1	none
COc1cc(CCCN2C(=S)NC[C@@H]2c2ccccc2)cc(OC)c1OC	none
COc1ccc(C(=O)C2CCCN(Cc3ccc(NC(C)=O)cc3)C2)cc1OC (stereo unspecified)	HSF1 inh -71.6 (no result: S1P4 agonist, Hsp70 activator, S1P4 antag, S1P3 antagonist)
COc1ccc(OC)c(/C=N/NC(=O)c2ccc(N(C)S(=O)(=O)c3ccccc3)cc2)c1	none
c1ccc(-c2nc3ccccc3s2)nc1	HSF1 activator 57.8
C=CCNc1cc(C)oc(=O)c1C(=O)CCC	HSF1 inh -68 (no result: S1P3 antagonist)
CCn1ccc(C(=O)Nc2ccsc2C(=O)OC)n1	none (no result: S1P4 agonist, Hsp70 activator, S1P4 antag, S1P3 antagonist)
CCC(C)(C)NC(=O)C(c1cccc(OC)c1OC)N(Cc1ccc(OC)cc1)C(=O)CCC(=O)Nc1cc(C)on1 (stereo unspecified)	HSF1 activator 59.9 (no result: S1P4 agonist, Hsp70 activator, S1P4 antag, S1P3 antagonist)
Cn1c(CN2CCOCC2)nnc1SCC(=O)Nc1cccc(C(F)(F)F)c1	none (no result: S1P4 agonist, Hsp70 activator, S1P4 antag, S1P3 antagonist)
CCC1(c2ccc(Cl)cc2)NC(=S)N(c2ccccc2)N1 (stereo unspecified)	HSF1 activator 69.7
COc1ccccc1/C=C/C(=O)NCC(=O)N/N=C/c1cc(Br)ccc1OC	HSF1 activator 59.0 (no result: S1P3 antagonist)
Cc1ccc2cc3cc(C(=O)NCCC(C)C)oc3nc2c1	none
CC1CCc2c(sc(NC(=O)CSc3nnc(-c4ccccc4)o3)c2C#N)C1 (stereo unspecified)	HSF1 activator 53
COc1ccc(C(=O)/C=C/c2cc(C(=O)O)cc3c2OCOC3)c(O)c1	HSF1 activator 94.9 (no result: Hsp70 activator)
O=C(Nc1nccs1)c1ccc(CSc2ccccc2)o1	HSF1 activator 63 (no result: S1P4 agonist, Hsp70 activator, S1P4 antag, S1P3 antagonist)
O=C(Nc1cccc(Cl)c1)c1ccc(Cn2cc(Cl)cn2)cc1	HSF1 activator 53
Cc1ccc(C(=O)NCc2ccc(N3CCN(C)CC3)cc2)cc1C	HSF1 inh -69 (no result: S1P4 agonist, Hsp70 activator, S1P4 antag, S1P3 antagonist)
CCOC(=O)CSc1ccc(-c2nc3cc(C)c(C)cc3[nH]2)cn1	none (no result: S1P3 antagonist)
COc1ccc(-c2cnnc(N/N=C/c3ccc(O)cc3)n2)cc1	HSF1 activator 101
C=Cc1ccc(Cn2c(=O)n(C)c(=O)c3sccc32)cc1	none (no result: S1P4 agonist, Hsp70 activator, S1P4 antag, S1P3 antagonist)
CCOc1ccc(CC(=O)N2CCC3(CC2)NCCc2[nH]cnc23)cc1	HSF1 inh -62.2 (no result: S1P4 agonist, Hsp70 activator, S1P4 antag, S1P3 antagonist)
O=C(NC1CCCCC1)c1cnn2c(C(F)(F)F)cc(-c3ccco3)nc12	HSF1 activator 69.7 (no result: S1P3 antagonist)
Nc1nnc(SCCCOc2ccc(F)cc2)s1	none (no result: S1P4 agonist, Hsp70 activator, S1P4 antag, S1P3 antagonist)
COc1ccc(/C=C/C(=O)NCC(=O)N/N=C/c2cc(Br)ccc2OC)cc1	none (no result: S1P3 antagonist)
COc1ccc(NC(=O)C(=O)Nc2cccc3cccnc23)cc1OC	none (no result: S1P4 agonist, Hsp70 activator, S1P4 antag, S1P3 antagonist)
CCOC(=O)/C=C/C(=O)Nc1ccccc1-c1ccccc1NC(=O)/C=C/C(=O)OCC	HSF1 inh -56
CC(OC(=O)c1cc(-c2cccnc2)nc2ccccc12)C(=O)Nc1ccc2ccccc2c1 (stereo unspecified)	none
Cc1cccc(N=Nc2ccc(O)c3ncccc23)c1	HSF1 activator 240.8
